Assay in all cases: yeast three-hybrid, YBZ-1, SC-Leu-His + 0.5 mM 3-AT, 4 days
Settings in all cases: tags: N-Gal4 AD-HA kept; label: inside an RPR1-promoter hybrid RNA with tandem MS2 sites; ssRNA

Test [1] concerns the target T1, PUM1 PUF domain R6-RFI (Homo sapiens, UniProt Q14671 828-1176, N1043R;Y1044F;Q1047I).
T1 sequence: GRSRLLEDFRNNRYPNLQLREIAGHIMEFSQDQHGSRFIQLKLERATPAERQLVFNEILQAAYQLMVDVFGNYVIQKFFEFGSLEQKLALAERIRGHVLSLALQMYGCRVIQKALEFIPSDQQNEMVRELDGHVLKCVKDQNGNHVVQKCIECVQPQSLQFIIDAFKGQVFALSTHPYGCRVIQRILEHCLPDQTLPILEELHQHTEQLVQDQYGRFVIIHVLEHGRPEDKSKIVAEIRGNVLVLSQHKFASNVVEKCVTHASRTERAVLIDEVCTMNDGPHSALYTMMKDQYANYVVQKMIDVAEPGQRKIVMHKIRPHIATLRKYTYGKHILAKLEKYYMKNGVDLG
The method, boiled down: (§1)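 The interaction score is the log change in how often each variant appears, from input to selection. Frequencies came from PCR-amplified, Illumina-sequenced repeat regions of Pumilio-1 PUF domain libraries grown in strain YBZ-1 (LexA–MS2 coat fusion, HIS3 reporter) alongside matching RNA elements. Input plates were SC-Leu and selection plates were SC-Leu-His + 0.5 mM 3-AT, each for four days, and the log2 calculation used a pseudocount of 1 where a variant was absent.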

Test [2] has as its target PUM1 PUF domain R5-RNC (Homo sapiens, UniProt Q14671 828-1176, C1007R;R1008N;Q1011C). The method, boiled down: as §1
Test [3] concerns the target T2, PUM1 PUF domain R6-GYM (Homo sapiens, UniProt Q14671 828-1176, N1043G;Q1047M).
T2 sequence: T1 sequence with R216G, F217Y, I220M
The method, boiled down:
as §1

Test [4] addresses T3, PUM1 PUF domain R6-FRL (Homo sapiens, UniProt Q14671 828-1176, N1043F;Y1044R;Q1047L).
T3 sequence: T1 sequence with R216F, F217R, I220L
The method, boiled down:
as §1

Test [5] addresses PUM1 PUF domain R5-RKT (Homo sapiens, UniProt Q14671 828-1176, C1007R;R1008K;Q1011T). The method, boiled down:
as §1

Test [6] has as its target PUM1 PUF domain R2-CYP (Homo sapiens, UniProt Q14671 828-1176, N899C;Q903P). The method, boiled down: as §1
Test [7] addresses PUM1 PUF domain R2-RRS (Homo sapiens, UniProt Q14671 828-1176, N899R;Y900R;Q903S). The method, boiled down: as §1
For test [8], the target named is PUM1 PUF domain R4-SHF (Homo sapiens, UniProt Q14671 828-1176, N971S;Q975F). The method, boiled down:
as §1

In test [9] the target is PUM1 PUF domain R4-VNA (Homo sapiens, UniProt Q14671 828-1176, N971V;H972N;Q975A). The method, boiled down:
as §1

Test [10] concerns the target PUM1 PUF domain R7-GTS (Homo sapiens, UniProt Q14671 828-1176, S1079G;N1080T;E1083S). The method, boiled down: as §1
Test [11] deals with PUM1 PUF domain R7-KGG (Homo sapiens, UniProt Q14671 828-1176, S1079K;N1080G;E1083G). The method, boiled down:
as §1

The target of test [12] is PUM1 PUF domain R5-SNN (Homo sapiens, UniProt Q14671 828-1176, C1007S;R1008N;Q1011N). The method, boiled down:
as §1

Test [13] addresses PUM1 PUF domain R5-QNG (Homo sapiens, UniProt Q14671 828-1176, C1007Q;R1008N;Q1011G). The method, boiled down:
as §1

Test [14] concerns the target PUM1 PUF domain R1-SRR (Homo sapiens, UniProt Q14671 828-1176, Q867R). The method, boiled down: as §1
In test [15] the target is PUM1 PUF domain R1-GVR (Homo sapiens, UniProt Q14671 828-1176, S863G;R864V;Q867R). The method, boiled down: as §1
Test [16] deals with T4, PUM1 PUF domain R6-SWE (Homo sapiens, UniProt Q14671 828-1176, N1043S;Y1044W;Q1047E).
T4 sequence: T1 sequence with R216S, F217W, I220E
The method, boiled down:
as §1

Test [17] deals with PUM1 PUF domain R8-RCK (Homo sapiens, UniProt Q14671 828-1176, N1122R;Y1123C;Q1126K). The method, boiled down: as §1

Changes are numbered by the printed parent chain.

As for “GGCUAGAACUAGUGGAUCCCCCGGCGCCCGGCGGCUCGAGCCCGGGUAAGUGUAAAUAGUCUGCAUGCCGCCGGGCGCCAUGCCUGCAGGUCGACUCUAGAAAACAUG”, the binding signal in test [1] is 2.68 log2 enrichment (interaction score); in test [2], 1.15 log2 enrichment (interaction score); in [3], 3.33 log2 enrichment (interaction score); in test [4], 2.93 log2 enrichment (interaction score). As to “GGCUAGAACUAGUGGAUCCCCCGGCGCCCGGCGGCUCGAGCCCGGGUAAGUGUCAAUAGUCUGCAUGCCGCCGGGCGCCAUGCCUGCAGGUCGACUCUAGAAAACAUG”, the binding signal in test [5] is 2.84 log2 enrichment (interaction score); in test [2] it was 3.93 log2 enrichment (interaction score). As to “GGCUAGAACUAGUGGAUCCCCCGGCGCCCGGCGGCUCGAGCCCGGGUAAGUGUAAAAAGUCUGCAUGCCGCCGGGCGCCAUGCCUGCAGGUCGACUCUAGAAAACAUG”, the binding signal in [6] was 5.81 log2 enrichment (interaction score); in test [7], 1.22 log2 enrichment (interaction score).

Turning to “GGCUAGAACUAGUGGAUCCCCCGGCGCCCGGCGGCUCGAGCCCGGGUAAGUGUAAAGAGUCUGCAUGCCGCCGGGCGCCAUGCCUGCAGGUCGACUCUAGAAAACAUG”, the binding signal in test [6] is 2.3 log2 enrichment (interaction score); in [7] it was 2.87 log2 enrichment (interaction score). On to “GGCUAGAACUAGUGGAUCCCCCGGCGCCCGGCGGCUCGAGCCCGGGUAAGUGUACAUAGUCUGCAUGCCGCCGGGCGCCAUGCCUGCAGGUCGACUCUAGAAAACAUG”, for which the binding signal in [8] is 5.41 log2 enrichment (interaction score); in test [9], 1.65 log2 enrichment (interaction score).

As for “GGCUAGAACUAGUGGAUCCCCCGGCGCCCGGCGGCUCGAGCCCGGGUAAGUUUAAAUAGUCUGCAUGCCGCCGGGCGCCAUGCCUGCAGGUCGACUCUAGAAAACAUG”, the values for the binding signal in test [10] and in test [11] were 2.61 log2 enrichment (interaction score) and 2.69 log2 enrichment (interaction score), respectively. Take “GGCUAGAACUAGUGGAUCCCCCGGCGCCCGGCGGCUCGAGCCCGGGUAAGUGUUAAUAGUCUGCAUGCCGCCGGGCGCCAUGCCUGCAGGUCGACUCUAGAAAACAUG”: the binding signal in test [12] was 4.07 log2 enrichment (interaction score); in test [13], 2.88 log2 enrichment (interaction score).

Turning to “GGCUAGAACUAGUGGAUCCCCCGGCGCCCGGCGGCUCGAGCCCGGGUAAGUGUAAAUUGUCUGCAUGCCGCCGGGCGCCAUGCCUGCAGGUCGACUCUAGAAAACAUG”, the values for the binding signal in test [14] and in test [15] were 1.58 log2 enrichment (interaction score) and 2.24 log2 enrichment (interaction score), respectively. Taken in the same sequence, the figures for “GGCUAGAACUAGUGGAUCCCCCGGCGCCCGGCGGCUCGAGCCCGGGUAAGUGUAAAUCGUCUGCAUGCCGCCGGGCGCCAUGCCUGCAGGUCGACUCUAGAAAACAUG” were 3.51 log2 enrichment (interaction score) and 3.35 log2 enrichment (interaction score).

With “GGCUAGAACUAGUGGAUCCCCCGGCGCCCGGCGGCUCGAGCCCGGGUAAGUGAAAAUAGUCUGCAUGCCGCCGGGCGCCAUGCCUGCAGGUCGACUCUAGAAAACAUG”, the binding signal in test [16] is 4.09 log2 enrichment (interaction score). As for “GGCUAGAACUAGUGGAUCCCCCGGCGCCCGGCGGCUCGAGCCCGGGUAAGUGGAAAUAGUCUGCAUGCCGCCGGGCGCCAUGCCUGCAGGUCGACUCUAGAAAACAUG”, the binding signal in [16] is 4.47 log2 enrichment (interaction score). In the case of “GGCUAGAACUAGUGGAUCCCCCGGCGCCCGGCGGCUCGAGCCCGGGUAAGCGUAAAUAGUCUGCAUGCCGCCGGGCGCCAUGCCUGCAGGUCGACUCUAGAAAACAUG”, the binding signal in [17] is 2.23 log2 enrichment (interaction score). Turning to “GGCUAGAACUAGUGGAUCCCCCGGCGCCCGGCGGCUCGAGCCCGGGUAAGUGUAUAUAGUCUGCAUGCCGCCGGGCGCCAUGCCUGCAGGUCGACUCUAGAAAACAUG”, the binding signal in test [9] is 3.11 log2 enrichment (interaction score).

These data come from article PMC8384837, “Expanding the binding specificity for RNA recognition by a PUF domain”.
